APP 5UTR inh: APP translation inhibition; SH-SY5Y APP 5'UTR-luciferase reporter, luminescence; 190,000 compounds, 0.82% hits; AID 1285; inhibition, % at 2 µM;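 active = inhibition above a set limit, derived from the sample mean plus 3 SD, cut at about 45% in these data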
BaF3 parental: reduces parental Ba/F3 cell viability, JAK2V617F counter-screen. CellTiter-Glo ATP luminescence. inhibition, % at 5.6 µM. 220,000 compounds, 1.1% hits. AID 1486;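 active = inhibition above a per-campaign cutoff, the mean inhibition of all tested compounds plus 3 SD, cut at about 27% in these data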
IEC-6 tox: counter-screen for KLF5 inhibitors: cytotoxicity in IEC-6 cells. IEC-6 cytotoxicity, luminescence viability. inhibition, % at 5 µM. 290,000 compounds, 0.78% hits
KLF5 inh: inhibitors of KLF5 expression; inhibition, % at 5 µM; DLD-1 KLF5 promoter-luciferase reporter, luminescence; 290,000 compounds, 0.23% hits; AID 1700;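 active = inhibition above a per-plate limit of that plate's mean compound inhibition plus 3 SD, cut at about 60% in these data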;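 also: higher means less KLF5 promoter-driven luciferase light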
Ba/F3 V617F tox: loss of viability in JAK2V617F-driven Ba/F3 cells | inhibition, % at 5.6 µM | 220,000 compounds, 1.1% hits | Ba/F3 EpoR-JAK2V617F viability, ATP luminescence | AID 1446;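 active = inhibition above the campaign mean plus 3 SD over all tested compounds, cut at about 24% in these data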;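 also: cytokine-independent growth of Ba/F3 cells driven by EpoR plus mutant JAK2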
IEC-6 cytotox cf: confirmation of cytotoxic compounds in rat IEC-6 intestinal epithelial cells; shares compounds with IEC-6 tox; IEC-6 rat intestinal epithelial viability, luminescence; inhibition, % at 5 µM; 1,900 compounds, 63% hits; AID 1907
Hits are given with their value; 0 = inactive; - = not tested or not shown. Shown are actives, neighbours in structure and some others; about 1.9% of the full set was active somewhere. Rule as the data show it, unless noted: active = inhibition above about 22%; inactive = the rest.

SMILES | APP 5UTR inh | BaF3 parental | IEC-6 tox | KLF5 inh | Ba/F3 V617F tox | IEC-6 cytotox cf
C/C(=N\NC(=O)c1ccc2c(c1)OCCO2)c1ccccc1 | - | 0 | 31 | 0 | 0 | 0
C/C(=N\NC(=O)c1ccc(C)cc1)c1c(C)[nH]n(-c2ccccc2)c1=O | - | - | 44 | 0 | - | 25
CNc1nc(C)c(C#N)cc1C(C)=O | 0 | 0 | 0 | 0 | 0 | -
Cc1cc(O)c(-c2cc(C(=O)Nc3ccc(S(=O)(=O)N4CCOCC4)cc3)[nH]n2)cc1C | 0 | 0 | 0 | 0 | 0 | -
CCC(=O)c1c[nH]c(C(=O)NCc2cccc(C(F)(F)F)c2)c1 | - | - | 0 | 0 | - | -
CCOc1cc(-c2nnn(CC(=O)N3CCCCC3)n2)ccc1OC | - | - | 0 | 0 | - | -
O=C(CSc1nnnn1C1CCCCC1)Nc1ccccc1F | 0 | 0 | 0 | 0 | 0 | -
Brc1ccc(C2Nc3cccc4cccc(c34)N2)o1 | 0 | 0 | 0 | 0 | 0 | -
O=C(NCCCn1ccnc1)c1ccc(Cl)cc1[N+](=O)[O-] | 0 | 0 | 0 | 0 | 0 | -
CC(=O)NC(c1ccc(C)cc1)c1cc([N+](=O)[O-])c2cccnc2c1O (centres undefined) | 0 | 0 | 0 | 0 | 0 | -
COc1cccc(OC)c1C(=O)Nc1ccccc1N1CCCCC1 | - | - | 26 | 0 | - | 0
COc1ccc(/C=N/Nc2cc(C)nc(-n3nc(C)cc3C)n2)cc1 | 0 | 0 | 0 | 0 | 0 | -
Cn1ccnc1C(O)c1ccccc1 (centres undefined) | 0 | 0 | 0 | 0 | 0 | -
Clc1ccc2c(c1)C=Nc1c(NCc3ccccc3)ncnc1O2 | 0 | 0 | 0 | 0 | 0 | -
N#C/C(=N/Nc1ccc(OC(F)(F)F)cc1)C(N)=S | - | 68 | 28 | 0 | 50 | 35
Cc1csc2c(N(C)CCO)ncnc12 | - | 0 | 0 | 0 | 0 | -
CC(CS(=O)(=O)c1ccccc1[N+](=O)[O-])N1CCOCC1 (centres undefined) | 0 | 0 | 0 | 0 | 0 | -
OC(CNCCc1ccccc1)COc1ccc(OCC(O)CNCCc2ccccc2)cc1 (centres undefined) | - | 0 | 26 | 0 | 0 | 42
CCOC(=O)c1ccc(-c2c(-c3cc(OC)c(OC)c(OC)c3)noc2C)cc1F | - | - | 76 | 0 | - | 57
O=C(Cc1ccc(-c2ccccc2)cc1)NCc1cccnc1 | 0 | 0 | 25 | 0 | 0 | 25
Cc1ccc(OCC(=O)N(Cc2cccs2)C2CCS(=O)(=O)C2)cc1 (centres undefined) | - | 0 | 0 | 0 | 0 | -
CCCCSc1nnc(-c2ccc(NC(C)=O)cc2)n1C | 0 | 0 | 0 | 0 | 0 | -
O=[N+]([O-])c1cc(Br)c(Nc2ccccc2)c([N+](=O)[O-])c1 | - | - | 22 | 0 | - | 0
O=c1[nH]c2ccc(S(=O)(=O)N3CCCCC3)cc2[nH]1 | 0 | 0 | 0 | 0 | 0 | -
COc1ccc(-n2cc(-c3ccc(C)cc3)[n+]3c2SCC3)cc1 | 0 | 71 | 27 | 0 | 94 | 0
SMILES | APP 5UTR inh | BaF3 parental | IEC-6 tox | KLF5 inh | Ba/F3 V617F tox | IEC-6 cytotox cf
COc1ccc(NC(=O)c2cccc(S(=O)(=O)N3CCOCC3)c2)cn1 | 0 | 0 | 0 | 0 | 0 | -
CCCc1cc(NCc2ccccn2)n2nc(C)c(-c3ccccc3)c2n1 | - | 0 | 47 | 0 | 0 | 0
COc1ccc(C(=O)C2CCCN(Cc3cc(C)c(O)c(C)c3)C2)c(OC)c1 (centres undefined) | - | - | 0 | 0 | - | -
CCOC(=O)Nc1ccc2c(c1)N(C(=O)CCN(CC)CC)c1ccccc1S2=O (centres undefined) | - | - | 23 | 0 | - | 0
O=[N+]([O-])c1ccc(-n2nnnc2-c2ccccc2)c([N+](=O)[O-])c1 | 0 | 30 | 32 | 0 | 69 | 0
Cc1cc(Cl)n2c(nc3ccccc32)c1C#N | 90 | 29 | 77 | 0 | 76 | 37
Cc1ccc(-c2csc(Nc3ccccn3)n2)cc1 | - | - | 0 | 0 | - | -
CCc1nc2ccccc2c(C(=O)OCC(=O)C(C)(C)C)c1C | 0 | 0 | 24 | 0 | 0 | 0
Cc1ccc(/C=N/NC(=O)c2ccc3c(c2)OCCO3)s1 | - | 37 | 34 | 0 | 65 | 49
Cc1c(Cl)c([N+](=O)[O-])nn1Cc1ccc(C(=O)Nc2ccc(Cl)cn2)o1 | 0 | 0 | 0 | 0 | 0 | -
Cc1cccc(Cc2cnc(NC(=O)c3ccc(C)o3)s2)c1 | 0 | 76 | 59 | 0 | 71 | 39
CCOc1ccc2[nH]cc(C(=O)O)c(=O)c2c1 | 0 | 0 | 0 | 0 | 0 | -
C[N+]1(CC(=O)OCCCC2CCCCC2)CCCC1 | 0 | 0 | 0 | 0 | 0 | -
Cc1cccc(N2CCN(Cc3cc(=O)n4ccsc4n3)CC2)c1C | 0 | 0 | 0 | 0 | 0 | -

Screening results as filed in PubChem BioAssay.
